A short description of test [1]: reducers of endogenous Her2 protein level, primary screen, SKBR3 breast tumor cells, AlphaScreen, ATP viability (AID 461;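 active = Her2 level under about 52% in both replicate screens, with viability over 70% of control, limit read from the data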;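 for Her2 level: lower value means less Her2 protein in the cells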;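 for viability: percent of carrier control wells set as 100% viability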). The note with it: 18-24 h, measured here: SKBR3 viability, ATP luminescence, at 10 µM.
Test [2] addresses Receptor tyrosine-protein kinase erbB-2 (Homo sapiens) (UniProt P04626). The test is described as above. The note with it: 18-24 h, at 10 µM, stronger effect = lower value.
Test [3] in a line: SK-BR-3 cell growth inhibitors, pilot screen, 24 h, human (AID 572;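 active = viability at or below 10% of carrier control in both of two separate runs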;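 note: compound exposure lasted between 18 and 24 h rather than exactly 24 h; 100% = carrier-treated control wells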). The following applies: SK-BR-3 viability, CellTiter-Glo luminescence, at 10 µM, stronger effect = lower value.
Test [4] in a line: growth inhibitors of H69AR lung tumor, primary screen, human, duplicate replicates (AID 580;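 active = viability at or under a set limit in both replicates, limit being median viability minus 3 SD, cut at about 48% in these data, passing the limit was not always enough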;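 note: 100% = mean luminescence of untreated wells and 0% = no signal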). The following applies: H69AR lung tumor cells viability, ATP luminescence, 72 h; at 10 µM; stronger effect = lower value.
Test [5] in a line: reversal of MRP1-mediated doxorubicin resistance, pilot screen, H69AR cells, doxorubicin co-treatment (AID 601). The following applies: CellTiter-Glo, 72 h, at 10 µM; for differential viability (reversal): stronger effect = higher value.
Test [6] can be described thus: 384-well plate pilot, post-Golgi transport modulator project, inhibition of yeast transport mutant growth (AID 636; in the data active = inhibition above about 31%). The note with it: absorbance 615 nm, about 18 h, stronger effect = higher value.
Test [7] is described as follows: growth suppression of yeast trafficking mutant, preliminary HTS, modulators of trafficking downstream of Golgi apparatus project, 1536-format plate, OD 615 nm (AID 637; in the data active = inhibition above about 30%). The following applies: yeast transport mutant growth, absorbance 615 nm, 18 h; stronger effect = higher value.
A short description of test [8]: OD615 S. cerevisiae growth inhibition, permissive medium, pilot counter-assay, permissive growth control for S. cerevisiae lifespan shortening project (AID 705;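 active = growth inhibition above 25% in both replicates, a cutoff set 3 SD above the mean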). The following applies: OD615, 24 h, at 10 µM, stronger effect = higher value.
Test [9] is described as follows: Restrictive medium S. cerevisiae growth inhibition, OD615, pilot screen of yeast lifespan reduction project, restrictive growth control (AID 706;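 active = growth inhibition above a set limit, 3 SD over mean compound inhibition, in both replicates, cut at about 43% in these data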;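 note: modified DeaD lifespan yeast strain shifted to restrictive glucose medium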). The note with it: OD615, 48 h, at 10 µM, stronger effect = higher value.
A short description of test [10]: viability gain of MRP-1-high H69AR cells under doxorubicin, pilot screen, MRP-1 activator project, CellTiter-Glo, duplicate (AID 807;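 active = viability increase at or above a cutoff of the median across tested compounds plus 3 SD, cut at about 8.5% in these data, passing the limit was not always enough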;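 note: compound pretreatment 18-22 h then 72 h combined with doxorubicin; 0% = doxorubicin alone and 100% = vehicle without doxorubicin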). The note with it: H69AR viability with doxorubicin, CellTiter-Glo luminescence; at 10 µM; stronger effect = higher value.
The nature of test [11]: growth suppression of beta-catenin knockout HCT116, pilot screen, human colon tumor cells (AID 823;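 active = cell viability at or below a set limit in both duplicate runs, the limit being the all-compound median minus 4 SD, cut at about 23% in these data, passing the limit was not always enough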;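 note: 0% = wells killed by 20 µM Hyamine and 100% = untreated DMSO cell wells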). The note with it: CellTiter-Glo, 60 h, at 10 µM, stronger effect = lower value.
Test [12] is described as follows: growth suppression of PTEN-deleted HCT116, pilot screen, cell-based, HCT116 clonal line, CellTiter-Glo (AID 824;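 active = viability at or below 27.92% in each of two runs, the all-compound median minus 4 SD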;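 note: 0% = 20 µM Hyamine control and 100% = vehicle cell control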). The note with it: 60 h, at 10 µM, stronger effect = lower value.
The nature of test [13]: inhibitors of the yeast RAM network, pilot screen, dse1pr::URA3 reporter, 5-FOA selection (AID 869;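 active = inhibition over a set limit, the all-compound mean plus 3 SD, in both replicate runs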;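 note: 0% = DMSO wells with no growth and 100% = 10 µM 1-NA-PP1 with full growth; RAM network block rescues cells from 5-FOA so hits raise OD615 growth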). The note with it: S. cerevisiae dse1pr::URA3 5-FOA growth, OD615, 2 d; at 10 µM; stronger effect = higher value; strain carries analog-sensitive mutant Cbk1 kinase.
Test [14] in a line: HUVEC growth inhibition – cell-based, human, primary screen (AID 575;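 active = viability at or below 30% in both replicate assays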;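 note: 100% = median of untreated cell wells with 0.1% DMSO on each plate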). The following applies: HUVEC proliferation, CellTiter-Glo luminescence, 72 h; at 10 µM; stronger effect = lower value.
Setting [15] is: H69AR cells + 2 uM doxorubicin, measured here: viability with 2 uM doxorubicin, stronger effect = lower value.
Where [16] appears, read: H69AR cells, compound alone cytotoxicity.

Records with an inconclusive call do not appear. Activity calls are given as the source filed them.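 Rule for the calls, unless noted: active = viability loss from added drug above about 55%, and viability with drug at most 40%, in both replicates (limit read from the data, passing the limit was not always enough); inconclusive = both conditions met in only one replicate; inactive = neither replicate meets both conditions.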

Sequence of Receptor tyrosine-protein kinase erbB-2 (Homo sapiens) (P04626 whole entry, looked up): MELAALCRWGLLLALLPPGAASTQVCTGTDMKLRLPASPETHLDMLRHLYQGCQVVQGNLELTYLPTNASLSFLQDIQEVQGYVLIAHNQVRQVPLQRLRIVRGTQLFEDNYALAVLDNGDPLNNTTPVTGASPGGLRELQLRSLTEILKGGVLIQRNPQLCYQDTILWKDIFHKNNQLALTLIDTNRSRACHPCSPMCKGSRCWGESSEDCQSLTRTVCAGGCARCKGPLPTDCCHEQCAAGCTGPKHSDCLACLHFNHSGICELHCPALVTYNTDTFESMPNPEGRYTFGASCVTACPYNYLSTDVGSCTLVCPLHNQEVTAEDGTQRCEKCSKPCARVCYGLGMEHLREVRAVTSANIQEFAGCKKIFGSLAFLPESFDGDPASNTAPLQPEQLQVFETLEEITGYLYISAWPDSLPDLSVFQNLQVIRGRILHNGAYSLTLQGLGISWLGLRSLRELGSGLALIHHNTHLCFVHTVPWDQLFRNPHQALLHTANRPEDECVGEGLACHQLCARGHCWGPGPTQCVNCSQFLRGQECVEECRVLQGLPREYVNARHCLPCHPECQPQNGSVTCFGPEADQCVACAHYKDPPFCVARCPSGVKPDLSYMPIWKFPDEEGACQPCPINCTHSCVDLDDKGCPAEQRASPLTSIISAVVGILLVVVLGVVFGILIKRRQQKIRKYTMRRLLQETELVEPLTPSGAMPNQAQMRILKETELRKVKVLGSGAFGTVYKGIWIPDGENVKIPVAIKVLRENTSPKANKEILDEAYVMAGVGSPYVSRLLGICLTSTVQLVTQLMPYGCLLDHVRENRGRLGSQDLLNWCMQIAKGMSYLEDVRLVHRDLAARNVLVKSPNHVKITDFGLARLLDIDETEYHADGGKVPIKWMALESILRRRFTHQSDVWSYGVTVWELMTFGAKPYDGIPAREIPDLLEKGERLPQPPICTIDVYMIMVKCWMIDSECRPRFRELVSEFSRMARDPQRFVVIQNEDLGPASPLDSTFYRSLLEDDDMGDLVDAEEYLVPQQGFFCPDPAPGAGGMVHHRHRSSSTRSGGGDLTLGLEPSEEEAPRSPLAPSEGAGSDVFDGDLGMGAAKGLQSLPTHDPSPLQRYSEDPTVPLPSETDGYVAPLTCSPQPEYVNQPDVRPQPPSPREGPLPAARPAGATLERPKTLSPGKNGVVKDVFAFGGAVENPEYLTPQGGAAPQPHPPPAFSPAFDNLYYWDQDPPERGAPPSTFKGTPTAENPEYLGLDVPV

As for `CCOC(=O)c1cnc(-n2nc(C)cc2C)nc1NC(C)c1ccccc1` (stereo not drawn), the viability in [1] is 153%; in test [3] it was 153% (inactive); in test [4], 10.1% (active); in [5] (setting [15]), 11.3%; in test [5] (setting [16]), 10.1%. Besides, the Her2 level in [2] is 65% (inactive). Further, the differential viability (reversal) in [5] (H69AR cells + 2 uM doxorubicin) is -1.17% (inactive). The inhibition in [6] was -3.16% (inactive); in [7], 14.3% (inactive).
With `CCOc1ccc2nc(NC(=O)C(NS(=O)(=O)c3cccs3)C(C)C)sc2c1` (stereo not drawn), the viability in test [1] is 116%; in test [3], 116% (inactive); in test [4] it was 86.7% (inactive); in test [5] (setting [15]), 75%; in test [5] (setting [16]), 86.7%. Besides, in test [2], the Her2 level was 68.5% (inactive). Further, the differential viability (reversal) in test [5] (H69AR cells + 2 uM doxorubicin) is 11.7% (inactive). Besides, the inhibition in test [6] is 0% (inactive); in [7], -1.9% (inactive).
With `CCOC(=O)c1cnn(-c2ncnc3c2cnn3Cc2ccccc2)c1N`, the viability in test [1] was 99.5%; in test [3], 99.5% (inactive); in test [4] it was 17.2% (active); in test [5] (setting [15]), 31.5%; in test [5] (setting [16]) it was 17.2%. Besides, the Her2 level in test [2] was 84.5% (inactive). For the same compound, the differential viability (reversal) in test [5] (H69AR cells + 2 uM doxorubicin) is -14.3% (inactive). Moreover, the inhibition in test [6] was -5.33% (inactive); in test [7] it was -2.58% (inactive).
With `Clc1ccc(Cl)c(-c2nn3c(COc4ccccc4)nnc3s2)c1`, the viability in test [1] is 96%; in [3], 96% (inactive); in test [4], 72.9% (inactive); in test [5] (setting [15]), 71.9%; in test [5] (setting [16]), 72.9%. Also, the Her2 level in test [2] was 69% (inactive). The differential viability (reversal) in test [5] (H69AR cells + 2 uM doxorubicin) is 1.02% (inactive). For the same compound, the inhibition in test [6] was -5.07% (inactive); in test [7] it was 5.32% (inactive).
For `CCc1ccc2oc(-c3cc(N)ccc3Cl)nc2c1`, the viability in [1] is 102%; in test [3] it was 102% (inactive); in test [4], 77.2% (inactive); in test [5] (setting [15]) it was 89.4%; in test [5] (setting [16]), 77.2%. Moreover, the Her2 level in test [2] was 87.5% (inactive). In [5] (H69AR cells + 2 uM doxorubicin), the differential viability (reversal) is -12.2% (inactive). The inhibition in [6] was -0.54% (inactive); in test [7], -4% (inactive).
For the compound `CCOC(=O)c1cnc(-n2nc(C)cc2C)nc1Nc1ccc(N(C)C)cc1`, the viability is 102% in test [1]; 102% (inactive) in test [3]; 37.9% (active) in test [4]; 26.3% in [5] (setting [15]); 37.9% in [5] (setting [16]). In addition, the Her2 level in test [2] is 75.5% (inactive). In addition, the differential viability (reversal) in [5] (H69AR cells + 2 uM doxorubicin) was 11.6% (inactive). Besides, the inhibition in [6] was -6.05% (inactive); in test [7], -1.13% (inactive).
`COc1ccc(-c2nc(N)nc(C)c2Oc2ccccc2Br)c(O)c1`: the viability in [1] is 96%; in test [3], 96% (inactive); in [4] it was 5.08% (active); in test [5] (setting [15]), 17.8%; in test [5] (setting [16]) it was 5.08%. Besides, the Her2 level in test [2] is 74% (inactive). Moreover, the differential viability (reversal) in test [5] (H69AR cells + 2 uM doxorubicin) is -12.7% (inactive). The inhibition is -4.34% (inactive) in test [6] and 57.6% (active) in test [7].
In the case of `O=C(NC1CCCCC1)C(c1ccccc1)N(Cc1ccco1)C(=O)Cn1cnc2ccccc21` (stereo not drawn), the viability in test [1] was 102%; in test [3], 102% (inactive); in test [4], 78.3% (inactive); in test [5] (setting [15]) it was 70.1%; in [5] (setting [16]) it was 78.3%. Also, in test [2], the Her2 level is 90% (inactive). The differential viability (reversal) in [5] (H69AR cells + 2 uM doxorubicin) is 8.18% (inactive). In addition, the values for the inhibition in [6] and in [7] were -5.33% (inactive) and -4.92% (inactive), respectively.
With `CCOC(=O)c1c(C)oc2c1c1c(c3ccccc32)OCN(Cc2cccnc2)C1`, the viability in test [1] was 83.5%; in test [3], 83.5% (inactive); in test [5] (setting [15]) it was 21.8%; in test [5] (setting [16]), 51.6%. In test [2], the Her2 level is 75% (inactive). The differential viability (reversal) in test [5] (H69AR cells + 2 uM doxorubicin) is 29.8% (inactive). In addition, the inhibition in [6] was -0.39% (inactive); in test [7] it was -5.33% (inactive).
Regarding `O=C(CN1CCC(c2nc3ccccc3s2)CC1)NCc1cccs1`, the viability in test [1] is 110%; in test [3] it was 110% (inactive); in [4], 85.3% (inactive); in [5] (setting [15]) it was 88.6%; in test [5] (setting [16]), 85.3%. The Her2 level in test [2] was 91% (inactive). The differential viability (reversal) in test [5] (H69AR cells + 2 uM doxorubicin) is -3.33% (inactive). For the same compound, the results for the inhibition in test [6] and in [7] were -0.8% (inactive) and 6.72% (inactive), respectively.
Consider `O=C(NC1CCCc2ccccc21)C1CCN(c2nnc(-n3cccc3)s2)CC1` (stereo not drawn), for which the viability in test [1] is 84.5%; in [3], 84.5% (inactive); in test [4], 97.3% (inactive); in test [5] (setting [15]), 90.6%; in [5] (setting [16]) it was 97.3%; in test [11], 89.5% (inactive). Further, the viability in test [12] was 85% (inactive). The Her2 level in [2] was 94.5% (inactive). Besides, the differential viability (reversal) in test [5] (H69AR cells + 2 uM doxorubicin) was 6.74% (inactive). In addition, the inhibition in test [6] is 1.41% (inactive); in test [7], -2% (inactive); in [13], 1.14% (inactive). Further, the growth inhibition in test [8] is -1.88% (inactive); in [9], -6.53% (inactive). The viability increase in test [10] is -4.06% (inactive).
Consider `CN(C)CC(C(=O)c1ccccc1)c1ccccc1` (stereo not drawn), for which the viability in [3] was 30.5%; in [14] it was 53.4% (inactive); in [4], 1.17% (active); in test [5] (setting [15]) it was 1.68%; in [5] (setting [16]), 1.17%. Also, in [5] (H69AR cells + 2 uM doxorubicin), the differential viability (reversal) is -0.515% (inactive). The results for the inhibition in [6] and in test [7] were 2.95% (inactive) and -4.33% (inactive), respectively.
Turning to `CCn1c2ccccc2c2cc(N)ccc21`, the viability was 117% in [1], 117% (inactive) in test [3], 56.8% in [5] (setting [15]) and 50% in test [5] (setting [16]). For the same compound, the Her2 level in test [2] was 91.5% (inactive). Further, the differential viability (reversal) in test [5] (H69AR cells + 2 uM doxorubicin) is -6.75% (inactive). Besides, the figures for the inhibition in test [6] and in test [7] were -5.73% (inactive) and 1.59% (inactive), respectively.
On to `CCOc1ncccc1C(=O)Nc1ccc(Cl)cc1`, for which the viability in [3] was 92% (inactive); in test [14], 91.4% (inactive); in test [4] it was 79.8% (inactive); in test [5] (setting [15]) it was 83.2%; in [5] (setting [16]), 79.8%. Moreover, the differential viability (reversal) in test [5] (H69AR cells + 2 uM doxorubicin) is -3.41% (inactive). The inhibition in [6] is 1.17% (inactive); in test [7], 0.49% (inactive).

For the origin of these results see PubChem BioAssay.
